# Out of some 340,000 compounds screened, about 1,700 (0.5%) were called active. For the sample, actives were picked, then their nearest neighbours and some compounds at random. Values without a mark were called inactive. No stated cut-off is given here; in the data, active means inhibition above about 36%; inactive means the rest.
# Target: Serine protease HTRA1 (Homo sapiens) (UniProt Q92743)
# Assay: HTRA1 serine protease inhibitors, primary screen, biochemical, fluorescence polarization, HTS (AID 504803);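 further: 0% = enzyme with DMSO and 100% = wells lacking enzyme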
# Conditions: recombinant HTRA1, FP-rhodamine activity-based probe, at 5.96 µM, hits give high values
# Sequence of Serine protease HTRA1 (Homo sapiens) (Q92743 whole entry, looked up): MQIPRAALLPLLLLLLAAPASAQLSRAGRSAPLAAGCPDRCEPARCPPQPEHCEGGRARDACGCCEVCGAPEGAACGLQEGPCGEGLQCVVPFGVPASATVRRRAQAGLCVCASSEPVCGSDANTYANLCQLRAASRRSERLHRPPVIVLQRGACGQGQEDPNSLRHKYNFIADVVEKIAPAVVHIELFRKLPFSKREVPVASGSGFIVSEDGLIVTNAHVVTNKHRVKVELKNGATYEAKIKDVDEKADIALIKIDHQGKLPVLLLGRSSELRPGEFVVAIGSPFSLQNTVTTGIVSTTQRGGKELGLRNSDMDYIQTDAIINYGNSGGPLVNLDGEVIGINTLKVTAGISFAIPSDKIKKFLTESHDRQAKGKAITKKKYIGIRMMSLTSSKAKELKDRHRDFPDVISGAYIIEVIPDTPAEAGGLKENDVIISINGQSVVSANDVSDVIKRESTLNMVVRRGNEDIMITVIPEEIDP
row,SMILES,inhibition
1,COc1cc(C=NC2CCCCC2)ccc1O,0.85%
2,Oc1ccc(CNc2ccccc2O)cc1,52.1% (active)
3,Cc1ccc(NC(=O)CCNC(=O)c2ccc([N+](=O)[O-])cc2)cc1S(=O)(=O)N1CCOCC1,3.34%
4,CCn1c(SCC(=O)N/N=C/c2ccncc2)nc2ccccc21,4.65%
5,C[n+]1ccc(/C=C/c2c[nH]c3ccccc23)cc1,2.74%
6,Cc1ccn(CC(=O)NC2CCCN(Cc3ccccc3F)C2)n1 (centres undefined),0.25%
7,CCOc1cc(/C=N/NC(=O)c2ccncc2)cc(Br)c1O,3.19%
8,COc1ccc(CNC(=O)/C(C#N)=C/c2cccc(OC)c2OC)cc1,-5.58%
9,Cc1ccc(-c2ccc(CN3C(C(C)C)C(=O)N(Cc4cn(CCC5OCCO5)nn4)CCS3(=O)=O)cc2)cc1 (centres undefined),-29.6%
10,COc1ccccc1-c1n[nH]nc1C1=CC(=O)CC(C)(C)C1,3.87%
11,C=CCOc1ccccc1CNn1c(C)n[nH]c1=S,3.58%
12,CCOC(=O)C=Cc1ccc(C(=O)OCC)[nH]1,0.68%
13,O=C1c2ccccc2C(=O)c2c1cccc2N1CCN(Cc2ccccc2)CC1,62% (active)
14,Cc1ccc(C(=O)N[C@H](C(=O)N2CCN(c3ncccn3)CC2)C(C)C)cc1,5.28%
15,O=C(OCc1cn([C@H]2C[C@H](c3ccccc3)N(C(=O)c3cccs3)C[C@@H]2O)nn1)c1ccccc1,-11.7%
16,Cc1ccc(C(=O)NC(C)C(c2cccs2)N2CCOCC2)cc1C (centres undefined),1.64%
17,C[C@@H]1CCCCO[C@H](CN(C)Cc2ccccc2)[C@@H](C)CN([C@H](C)CO)C(=O)c2cc(NS(=O)(=O)c3ccc(Cl)cc3)ccc2O1,-17.9%
18,CCN(CC)C(=O)C1=C(C)N(Cc2ccc(F)cc2)C(=O)C(CC(=O)NC2CCCC2)C1 (centres undefined),1.89%
19,COc1ccc2c(c1)CCCO[C@]21O[C@H](CCO)C[C@H](O)[C@H]1O,-2.62%
20,O=C(Nc1ccc(OC(F)(F)F)cc1)c1ccc2c(c1)no[n+]2[O-],42.3% (active)

row,SMILES,inhibition
1,CCOC(=O)NNc1cc(C(F)(F)F)ccn1,-0.2%
2,COc1ccc(NC(=O)N(C)C[C@H]2Oc3ncc(C#C[C@@H](C)O)cc3C(=O)N([C@H](C)CO)C[C@H]2C)cc1,6%
3,COCCn1c(SCC(=O)Nc2ccc(F)cc2F)nc2c(c1=O)SCC2,-1.19%
4,O=C(NN=Cc1ccc2c(c1)CCC2)c1ccccc1O,-0.46%
5,CN(Cc1c(F)cccc1Cl)C(=O)COC(=O)Cn1cnc2ccccc2c1=O,2.48%
6,C[C@@H]1CN([C@H](C)CO)S(=O)(=O)c2ccc(C#C[C@@H](C)O)cc2O[C@@H]1CN(C)Cc1ccc(-c2ccccc2)cc1,-54%
7,O=C(N/N=C/c1sc(N2CCCCC2)nc1-c1cccs1)c1cccnc1,40.5% (active)
8,N#C/C(=C\c1ccc(O)c(O)c1)C(=O)NCc1ccccc1,59.1% (active)
9,Cc1cc(C(=O)OCC(=O)N2c3ccccc3NC(=O)C2(C)C)c(C)n1-c1ccccc1,-25.2%
10,CC1(C)CC(=O)C=C(c2ccccc2CO)C1=O,-3.27%
11,C[C@H]1CN([C@@H](C)CO)S(=O)(=O)c2ccc(-c3cccc(F)c3)cc2O[C@@H]1CN(C)C,0.65%
12,C[C@H]1CN([C@@H](C)CO)C(=O)CCCn2nncc2CO[C@@H]1CN(C)Cc1ccc(Oc2ccccc2)cc1,-3.08%
13,COc1ccc2oc(=N)c(C(=O)Nc3ccc(Br)cc3)cc2c1,-1.93%
14,Fc1ccccc1N=C1Nc2cccc3cccc1c23,-6.03%
15,CCN1C(=O)[C@H]2[C@@H](c3ccccc3)N[C@]3(CCCN(Cc4ccc(C)cc4)C3=O)[C@H]2C1=O,-0.19%
16,COc1ccc(C(=O)Nc2cccc(/C=C(/CCC(=O)O)c3nc4ccccc4s3)c2)cc1,-96.2%
17,CC(=O)N1CCN(c2ccc(NCc3ccc(C(C)C)cc3)cc2)CC1,59.2% (active)
18,CC[C@@H]1Cc2cc(O)ccc2C2=C1c1ccc(O)cc1C[C@H]2CC,44.3% (active)
19,CC(C)CC1C(=O)N(Cc2cn(Cc3ccco3)nn2)CCS(=O)(=O)N1Cc1ccc(-c2ccc(Cl)c(Cl)c2)cc1 (centres undefined),-109%

# Reference: PubChem BioAssay AID504803 (The Scripps Research Institute Molecular Screening Center, 2011)
